Reference: the supplement of paper PMC8728848
This is one part of a sample in which the strongest signals are shown more often than they occur.

Legend:
Test in all cases: glycan array binding signal (z-score within array); higher = stronger binding
Conditions in all cases: glycan notation: IUPAC condensed, linker removed
[1] = target: Gal(b1-4)GlcNAc(b1-2)[Gal(b1-4)GlcNAc(b1-4)]Man(a1-3)[GlcNAc(b1-4)][Gal(b1-4)GlcNAc(b1-2)Man(a1-6)]Man(b1-4)GlcNAc(b1-4)GlcNAc
Outline: (§1)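 Glycan array data came from 3228 arrays in the Consortium for Functional Glycomics database, and only arrays with an available protein sequence were kept. Glycan names were put into IUPAC-condensed notation, and columns mapping to the same glycan were averaged. The binding signal is a within-array Z-score, averaged across arrays of one protein sequence run at different concentrations or buffers and across linkers. A negative Z-score can be read as non-binding.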

[2] = target: Gal(b1-4)GlcNAc(b1-2)[Gal(b1-4)GlcNAc(b1-6)]Man(a1-6)[Gal(b1-4)GlcNAc(b1-2)Man(a1-3)]Man(b1-4)GlcNAc(b1-4)[Fuc(a1-6)]GlcNAc
Outline: as §1

[3] = target: Gal(b1-4)GlcNAc(b1-3)Gal(b1-4)GlcNAc(b1-2)[Gal(b1-4)GlcNAc(b1-3)Gal(b1-4)GlcNAc(b1-6)]Man(a1-6)[Gal(b1-4)GlcNAc(b1-3)Gal(b1-4)GlcNAc(b1-2)Man(a1-3)]Man(b1-4)GlcNAc(b1-4)GlcNAc
Outline: as §1

[4] = target: Gal(b1-4)GlcNAc(b1-3)Gal(b1-4)GlcNAc(b1-3)Gal(b1-4)GlcNAc(b1-3)Gal(b1-4)GlcNAc(b1-2)Man(a1-3)[Gal(b1-4)GlcNAc(b1-3)Gal(b1-4)GlcNAc(b1-3)Gal(b1-4)GlcNAc(b1-3)Gal(b1-4)GlcNAc(b1-2)Man(a1-6)]Man(b1-4)GlcNAc(b1-4)GlcNAc
Outline: as §1

[5] = target: Gal(b1-4)GlcNAc(b1-3)[Fuc(a1-3)GlcNAc(b1-6)]Gal(b1-4)Glc
Outline: as §1

[6] = target: Gal(b1-4)GlcNAc(b1-6)Gal(b1-4)GlcNAc
Outline: as §1

Gal3S6S(b1-4)GlcNAc = target: Gal3S6S(b1-4)GlcNAc
Outline: as §1

Gal6S(b1-3)GlcNAc6S = target: Gal6S(b1-3)GlcNAc6S
Outline: as §1

Gal6S(b1-4)Glc6S = target: Gal6S(b1-4)Glc6S
Outline: as §1

Gal6S(b1-4)GlcNAc6S = target: Gal6S(b1-4)GlcNAc6S
Outline: as §1

GalNAc(b1-3)Gal = target: GalNAc(b1-3)Gal
Outline: as §1

GlcA(b1-6)Gal = target: GlcA(b1-6)Gal
Outline: as §1

[7] = target: GlcNAc(a1-4)Gal(b1-3)GlcNAc
Outline: as §1

[8] = target: GlcNAc(a1-4)Gal(b1-4)GlcNAc
Outline: as §1

[9] = target: GlcNAc(a1-4)Gal(b1-4)GlcNAc(b1-3)Gal(b1-4)[Fuc(a1-3)]GlcNAc(b1-3)Gal(b1-4)[Fuc(a1-3)]GlcNAc
Outline: as §1

[10] = target: GlcNAc(b1-2)[GlcNAc(b1-6)]Man(a1-6)[GlcNAc(b1-2)Man(a1-3)]Man(b1-4)GlcNAc(b1-4)GlcNAc
Outline: as §1

GlcNAc(b1-3)Fuc = target: GlcNAc(b1-3)Fuc
Outline: as §1

[11] = target: GlcNAc(b1-3)Gal(b1-4)GlcNAc(b1-3)GalNAc
Outline: as §1

[12] = target: GlcNAc(b1-4)GlcNAc(b1-4)GlcNAc(b1-4)GlcNAc(b1-4)GlcNAc
Outline: as §1

[13] = target: Neu5Ac(a2-3)Gal(b1-4)GlcNAc(b1-6)[Neu5Ac(a2-3)Gal(b1-3)]GalNAc
Outline: as §1

[14] = target: Neu5Ac(a2-3)Gal(b1-4)GlcNAc6S
Outline: as §1

[15] = target: Neu5Ac(a2-3)[GalNAc(b1-4)]Gal(b1-4)GlcNAc
Outline: as §1

[16] = target: Neu5Ac(a2-6)Gal(b1-4)GlcNAc(b1-2)Man
Outline: as §1

[17] = target: Neu5Ac(a2-6)Gal(b1-4)GlcNAc(b1-3)Gal(b1-3)GlcNAc
Outline: as §1

[18] = target: Neu5Ac(a2-6)Gal(b1-4)GlcNAc(b1-3)Gal(b1-4)GlcNAc(b1-3)Gal(b1-4)GlcNAc(b1-2)Man(a1-3)[Neu5Ac(a2-6)Gal(b1-4)GlcNAc(b1-3)Gal(b1-4)GlcNAc(b1-3)Gal(b1-4)GlcNAc(b1-2)Man(a1-6)]GalNAc
Outline: as §1

[19] = target: Neu5Ac(a2-6)GalNAc(b1-4)GlcNAc6S
Outline: as §1

[20] = target: Neu5Ac(a2-8)Neu5Ac(a2-8)Neu5Ac(a2-3)Gal(b1-4)Glc
Outline: as §1

B1: Epa3to1 (Candida glabrata) (protein)
chain: MGSSHHHHHHSSGLVPRGSHMKRELSSQNPFGYPIGCSPQDVAIIPGLTMELYSYPIVSGTPPNCYDASYVDPEYPRTGYLKRKMVGKSTGVTGNLNYKYSVEKACMVKYGNLPAGYNYNEPLTVSNFTMILYGYFKAQTTGLHTFFVNADDLLYINFGAGNAFDCCKREDSKTKLGEYVAYDIWHVDSSKNKVSLFLEKDLYYPIRMFFNNREYDSSLDLSFSVNGATDQISDFSGYLYSVPDQPDTCPAHIGYDTTCR
[1]
  glycan array binding signal (z-score): 0.229
[2]
  glycan array binding signal (z-score): 0.071
[3]
  glycan array binding signal (z-score): 7.55
[4]
  glycan array binding signal (z-score): -0.05
[5]
  glycan array binding signal (z-score): 2.39
[6]
  glycan array binding signal (z-score): 0.054
Gal3S6S(b1-4)GlcNAc
  glycan array binding signal (z-score): 0.487
Gal6S(b1-3)GlcNAc6S
  glycan array binding signal (z-score): 4.12
Gal6S(b1-4)Glc6S
  glycan array binding signal (z-score): 6.81
Gal6S(b1-4)GlcNAc6S
  glycan array binding signal (z-score): 9.56
GalNAc(b1-3)Gal
  glycan array binding signal (z-score): 0.105
GlcA(b1-6)Gal
  glycan array binding signal (z-score): 0.35
[7]
  glycan array binding signal (z-score): -0.807
[8]
  glycan array binding signal (z-score): -0.345
[9]
  glycan array binding signal (z-score): -0.037
[10]
  glycan array binding signal (z-score): -0.435
GlcNAc(b1-3)Fuc
  glycan array binding signal (z-score): -0.291
[11]
  glycan array binding signal (z-score): 0.229
[12]
  glycan array binding signal (z-score): 4.95
[13]
  glycan array binding signal (z-score): -0.382
[14]
  glycan array binding signal (z-score): -0.83
[15]
  glycan array binding signal (z-score): -0.706
[16]
  glycan array binding signal (z-score): -0.272
[17]
  glycan array binding signal (z-score): 4.57
[18]
  glycan array binding signal (z-score): 0.07
[19]
  glycan array binding signal (z-score): -0.365
[20]
  glycan array binding signal (z-score): 0.154
